DAX1 inh-1 – NR0B1 (DAX1) inhibition; HEK293 Gal4-DAX1 luciferase reporter, luminescence; inhibition, % at 6.75 µM; hit rate 0.99% among 340,000;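 active = inhibition above the mean over all tested compounds plus 3 SD, cut at about 4.2% in these data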;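 note: 0% = DAX1-transfected cells with DMSO and 100% = empty-vector control cells with DMSO; inhibition shows as a rise in luminescence from relieved DAX1 repression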
Target sequence (P51843 207-470 limits assumed): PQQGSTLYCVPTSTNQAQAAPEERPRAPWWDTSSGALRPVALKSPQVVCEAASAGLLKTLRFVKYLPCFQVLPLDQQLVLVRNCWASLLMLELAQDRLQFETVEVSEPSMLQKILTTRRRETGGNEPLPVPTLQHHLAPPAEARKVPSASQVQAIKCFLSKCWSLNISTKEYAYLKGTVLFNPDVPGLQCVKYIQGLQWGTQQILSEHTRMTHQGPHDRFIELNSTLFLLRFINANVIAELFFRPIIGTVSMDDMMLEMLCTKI
DAX1 inh-2 – inhibitors of DAX1 repression of SF-1 activated StAR promoter. inhibition, % at 6.8 µM. HEK293T StAR-luciferase reporter, SF-1/DAX-1 repression relief. AID 652010. hit rate 1.1% among 370,000;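 active = inhibition above the mean over all tested compounds plus 3 SD, cut at about 3.6% in these data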;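 note: 0% = DAX-1 cells with DMSO and 100% = cells lacking DAX-1 with DMSO; higher inhibition means more luminescence from relief of DAX-1 repression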
hgDAF12 agonist – agonists of H. glycines DAF-12 nuclear receptor; HEK293 GAL4-hgDAF12 UAS-luciferase reporter, agonist luminescence; normalized to butyrate control; activation, % at 6.8 µM; hit rate 1.8% among 370,000; AID 687014;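 active = activation above a cutoff set at the mean of all screened compounds plus 3 SD, cut at about 10% in these data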;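 note: 0% = DMSO wells and 100% = sodium butyrate wells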
hcDAF-12 act – activators of H. contortus DAF-12 nuclear receptor; HEK293 hcDAF-12 lit1-tk-luc reporter, luminescence; 0% DMSO, 100% Δ7-dafachronic acid; activation, % at 6.8 µM; hit rate 1.4% among 370,000; AID 652067;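 active = activation above the mean of all tested compounds plus 3 SD, cut at about 5.5% in these data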;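 note: 100% = response to 3 µM Δ7-dafachronic acid high control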
ssDAF-12 act – activators of S. stercoralis DAF-12 nuclear receptor. HEK293 ssDAF-12/GRIP1 lit1-tk-luc reporter, luminescence; % of 3 µM dafachronic acid response. activation, % at 6.8 µM. hit rate 1% among 370,000;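 active = activation above the mean over all tested compounds plus 3 SD, cut at about 0.9% in these data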;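 note: 0% = DMSO-only wells and 100% = 3 µM delta7-dafachronic acid wells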
SMARCA2 activ – SMARCA2 function activation, primary screen. hit rate 1% among 370,000. activation, % at 9.1 µM. MG213 cells, MMTV-luciferase reporter, dexamethasone, overnight; in the data active = activation above about 7.8%;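 note: 0% = vehicle wells and 100% = reference activator wells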
Active calls of the source: *; . = not tested or not shown. Only some compounds are listed: those with a hit (about 4.8% of all), similar ones and a draw of the others.

SMILES	DAX1 inh-1	DAX1 inh-2	hgDAF12 agonist	hcDAF-12 act	ssDAF-12 act	SMARCA2 activ
CCN1CCN(c2ccc(NC(=O)c3ccc4c(c3)OCO4)cc2)CC1	1.3	1.8	12.3*	1.5	0.3	4.6
COc1ccc2[nH]c3c(c2c1)CCN[C@]31C(=O)N(Cc2cn(Cc3ccccc3)nn2)c2ccccc21	.	0.4	2.6	-0.8	-0.4	-3.3
Cc1nnc(-c2cccc(C(F)(F)F)c2)nc1N1CCOCC1	-1.5	4.3*	0.8	0.7	-1.7	0.6
C=CCN1CC(COCc2ccccc2)OCCS1(=O)=O (stereo unspecified)	.	0.2	0.2	-0.5	0.0	1.8
O=C(c1ccc2c(c1)OCO2)N1CCCc2ccccc21	0.5	0.4	0.6	1.1	-0.4	1.6
Cc1cccc(OCc2nc(-c3nonc3N)no2)c1C	1.0	2.0	10.6*	1.9	-0.8	5.7
Cc1cc(C)c2c(N)c(C(=O)c3ccccc3)oc2n1	0.8	-1.1	-0.1	-0.5	-1.5	-1.6
CC1=CC(C)(C)N=C(Nc2nc(C)c3cc(C)cc(C)c3n2)N1	0.1	1.1	-4.1	1.3	-1.8	-2.1
COc1cc(/C=N/NC(N)=S)ccc1OCc1ccc(C)cc1	-2.4	-1.2	10.6*	2.1	-1.2	-1.6
CCC1CCC/C1=N\NC(=O)c1ccccc1C (stereo unspecified)	5.3*	0.2	4.6	2.4	0.1	-1.8
O=C(Nc1ccccc1C(=O)O)c1ccc(NC(=O)C2CC2)cc1	-1.6	-0.8	-0.9	1.1	-1.0	-0.6
C/C(=N\NC(=O)c1cc(Br)ccc1O)c1cccs1	1.8	2.3	6.9	3.0	-1.0	3.0
COCCNc1nc2ccccc2n2cnnc12	4.3*	0.0	-0.8	-0.7	-1.2	1.4
COc1ccc(NC(=S)Nc2ccc3nccnc3c2)cc1	-0.2	1.2	10.6*	2.7	-0.5	-0.8
C#CCN(C)S(=O)(=O)c1ccc(N2CCCC2)cc1Br	.	-1.4	1.2	-1.8	-1.8	-4.2
Cc1ccc(-c2nc(-c3ccncc3)no2)cc1Cl	1.2	0.9	6.0	1.0	-0.1	5.7
Clc1ccccc1Cn1nnc(-c2cccs2)n1	2.3	0.4	8.0	4.3	-0.1	7.0
Cc1cc(C)n(-c2cc(C(C)(C)C)nc3c(-c4ccc(Cl)cc4)cnn23)n1	0.2	-0.1	0.9	-1.9	-1.4	-1.2
Cc1ccc(C2c3c(n[nH]c3C)C(=O)N2Cc2ccccc2)cc1 (stereo unspecified)	.	-0.6	-2.3	-2.4	-0.9	-2.8
Cc1ccc2[nH]c(C)cc(=S)c2c1	-0.3	-0.3	-0.6	-2.8	-1.5	4.2
O=C(COC(=O)CN1C(=O)NC2(CCCC2)C1=O)Nc1ccccc1C(F)(F)F	12.0*	1.5	0.3	0.2	-1.2	-2.8
Cc1ccc(C2=N/C(=C/N3CCOCC3)C(=O)O2)cc1	-0.6	1.5	7.9	0.9	-0.7	0.9
Cc1ccc2c(c1)Oc1ccc([N+](=O)[O-])cc1C(=O)N2	-0.9	-0.5	2.4	6.1*	0.1	-1.0
CCN(CC)C(=O)c1cc(-c2ccc(Br)cc2)on1	2.2	2.2	10.8*	0.9	0.9*	4.1
O=C1/C(=C\c2ccco2)CCC/C1=C\c1ccco1	-0.5	0.9	2.4	4.1	0.0	15.9*
SMILES	DAX1 inh-1	DAX1 inh-2	hgDAF12 agonist	hcDAF-12 act	ssDAF-12 act	SMARCA2 activ
COC(=O)[C@@H](Cc1c[nH]c2ccccc12)NCc1cccc(B(O)O)c1	-0.1	-0.9	-1.9	5.8*	-0.3	1.3
N/C(=N\c1nc2ccccc2o1)NC(=O)c1ccccc1	3.0	2.2	9.1	0.4	-0.8	1.4
CC1(C)CC(NCCC(c2ccccc2)c2ccco2)CCO1 (stereo unspecified)	8.2*	0.6	0.5	1.9	-1.8	-4.3
COc1ccc(Cl)cc1NC(=O)/C=C\C(=O)O	1.7	-0.6	1.5	5.1	0.9*	-2.2
O=C(Nc1ccccc1C(=O)NC1CCCC1)NC1CCCC1	5.8*	0.1	1.1	-1.5	-1.5	-4.3
Cc1ccc(NC(=O)COCC(=O)Nc2ccc(C)cc2)cc1	0.8	-0.6	-2.0	-2.0	-0.5	0.4
O=C1CC(c2ccc3c(c2)OCO3)N=C2N(Cc3ccc4c(c3)OCO4)C/C(=C/c3ccccc3)N12 (stereo unspecified)	.	.	-0.5	-2.5	-1.9	.
COCCNC(=O)COC(=O)C1=Cc2ccccc2OC1	4.7*	-0.2	-1.5	-0.1	-0.4	5.9
CNC(=O)c1cc2c(s1)CCCCCC2	0.8	-0.2	-1.5	-0.3	-1.0	-2.8
COC(=O)[C@]12C[C@H](CC(=O)NCCc3ccccc3OC)C(=O)N(CCc3ccc(OC)c(OC)c3)C1=C[C@H](COCc1ccccc1)O[C@@H]2C	.	-1.4	-1.9	-1.7	-0.9	-2.4
O=C(Nc1nnc(SCc2ccccn2)s1)C1CC(=O)N(c2ccccc2)C1 (stereo unspecified)	6.5*	-0.6	2.3	-1.6	-1.0	-1.1
CCOC(=O)c1sc(Nc2nc(C)cc(C)n2)nc1C	0.9	0.4	0.9	-1.1	-1.6	-2.2
Cc1nnc(SC(C)C(=O)NC2CCCCC2C)n1N (stereo unspecified)	4.3*	-0.1	-1.1	-2.0	-0.9	-1.2
COc1ccc(NC(=S)c2ccc(N(C)C)cc2)cc1	1.9	3.8*	8.5	4.2	0.1	4.9
O=C(NC1CCCCCC1)c1ccc(=O)n(Cc2ccccc2)n1	4.5*	-0.4	-1.7	-1.3	-1.6	1.6
CCOCCOC(=O)c1[nH]c2c(c1C)C(=O)CC(c1ccccc1)C2 (stereo unspecified)	-2.4	0.4	-1.6	0.1	-1.0	2.5
O=C(Nc1ccc(Cl)cn1)c1cccc(OCc2ccccc2)c1	0.3	0.7	2.7	-1.6	-1.1	4.4
Cc1cc(NS(=O)(=O)c2ccc(NS(=O)(=O)c3ccc(CC(C)C)cc3)cc2)nc(C)n1	5.8*	0.1	-0.7	-0.9	-1.2	-1.4
C=CCN=C1NC(CCc2ccccc2)C(C(=O)OC)=C(C)N1Cc1cccc(C(F)(F)F)c1 (stereo unspecified)	.	-0.8	-0.7	4.8	1.5*	-4.2
Cc1ccc(C)c(CN2CCC(CNC(=O)Nc3ccc(Cl)cc3)CC2)c1	6.2*	-0.3	1.1	-1.0	-1.0	0.8
CN1CCN(c2ccc(Cl)cc2NC(=O)/C=C/c2ccc(F)cc2)CC1	5.7*	-0.1	-1.5	0.0	-1.6	5.0
